Screening data deposited in PubChem by University of Kansas High Throughput Screening Laboratory.
Sampled rows, rich in hits. Any-hit rate of the full collection: about 3.5%.
Pf apPOL inh: Pf-apPOL DNA polymerase inhibition; 0.25% of 210,000 active; inhibition, % at 10 µM; AID 1794808; Recombinant Pf-apPOL, molecular beacon fluorescence, 1.5 h
mHTT CaM bind: inhibitors of human mutant huntingtin-calmodulin interaction; 3.6% of 190,000 active; P42858; inhibition, % at 15 µM; AID 1671202; AlphaScreen His-mHTT/GST-CaM binding, luminescence
Hits are given with their value. Cut-off read from the data, not from the text of the source: active = inhibition above about 50%; inactive = the rest.

Results for CC(C)c1cccc(C(C)C)c1NC(=O)Nc1ccccc1 ?
Pf apPOL inh: inactive; mHTT CaM bind: inactive

How did O=[N+]([O-])c1ccccc1-c1cc(-c2cc(Cl)ccc2O)n[nH]1 do in these assays?
Pf apPOL inh: inactive; mHTT CaM bind: 100.2

How did O=C(c1cccs1)N1CCCC(c2ccnc(Nc3ccc(F)cc3)n2)C1 (stereo unspecified) do in these assays?
Pf apPOL inh: inactive; mHTT CaM bind: inactive

How did O=C(NCc1cccnc1)C1CC(=O)N(c2ccc3c(c2)CCN3C(=O)C2CCC2)C1 (stereo unspecified) do in these assays?
Pf apPOL inh: inactive; mHTT CaM bind: inactive

How did Nc1nonc1-c1noc(-c2sc3ccccc3c2Cl)n1 do in these assays?
Pf apPOL inh: inactive; mHTT CaM bind: inactive

Results for CC(C)CCNC(=O)C1CCN(c2ncnc3c2nc2n3CCCCC2)CC1 ?
Pf apPOL inh: inactive; mHTT CaM bind: inactive

Results for CC(C)NC(=O)C1CCN(c2ncccc2-c2nc(-c3cccc(F)c3)no2)CC1 ?
Pf apPOL inh: inactive; mHTT CaM bind: inactive

Results for O=C(CN1N=C(c2ccccc2)CCC1=O)NCc1cccnc1 ?
Pf apPOL inh: inactive; mHTT CaM bind: inactive

What do the screens show for `COc1ccccc1Nc1nc(-c2ccccc2)cs1`?
Pf apPOL inh: inactive; mHTT CaM bind: inactive

What do the screens show for `Cc1ccc2[nH]c3c(c2c1)CC(NC(=O)Cc1ccccc1C)CC3` (stereo unspecified)?
Pf apPOL inh: inactive; mHTT CaM bind: inactive

How did CC(C)CC(C)NC(=O)c1cc(N2CCCC(C)C2)nc2ccccc12 (stereo unspecified) do in these assays?
Pf apPOL inh: inactive; mHTT CaM bind: inactive

How did O=C(NC1CC1)c1ccc(OCC2CCN(C(=O)c3cccc(Cl)c3)CC2)cc1 do in these assays?
Pf apPOL inh: inactive; mHTT CaM bind: inactive

What do the screens show for `COc1ccc(OC)c(CNC(=O)CN2N=C(c3ccc(Cl)cc3)CCC2=O)c1`?
Pf apPOL inh: inactive; mHTT CaM bind: inactive

Results for CN(C)c1cccc(C(=O)NCC2CCN(c3cc(-c4ccccn4)[nH]n3)CC2)c1 ?
Pf apPOL inh: inactive; mHTT CaM bind: 55

Results for COc1ccccc1Oc1coc2cc(OC(=O)C(C)C)ccc2c1=O ?
Pf apPOL inh: inactive; mHTT CaM bind: 99.7

What do the screens show for `O=C1N=c2ccc(Br)cc2=C1c1sc(=O)n(-c2ccccc2)c1O`?
Pf apPOL inh: inactive; mHTT CaM bind: inactive

How did CC(C)(O)C#Cc1ccc(C=NNc2ncc(Cl)cc2C(F)(F)F)cc1 do in these assays?
Pf apPOL inh: inactive

What do the screens show for `Cc1ccc(CNC(=O)C2CCc3sc(C(=O)N(C)C)cc3C2)cc1` (stereo unspecified)?
Pf apPOL inh: inactive; mHTT CaM bind: inactive

What do the screens show for `CC(=O)N1CCN(CC(=O)N2N=C(c3ccc(C)cc3)CC2c2ccc(C)cc2)CC1` (stereo unspecified)?
Pf apPOL inh: inactive; mHTT CaM bind: 71

How did CC(=O)N1CCc2sc(C(=O)NCc3cccc(Cl)c3)cc2C1 do in these assays?
Pf apPOL inh: inactive; mHTT CaM bind: inactive

What do the screens show for `COc1cccc(CC(=O)NNC(=O)NC(=O)c2ccccc2Cl)c1`?
Pf apPOL inh: 54

What do the screens show for `O=C1N(c2ccccc2)C(c2ccccc2)N2CCCN12` (stereo unspecified)?
Pf apPOL inh: inactive; mHTT CaM bind: inactive

Results for Clc1ccc(Cc2nc(-c3cccc(-c4ccn[nH]4)c3)no2)cc1 ?
Pf apPOL inh: inactive; mHTT CaM bind: 90.9

What do the screens show for `COc1ccccc1C(=O)Nc1ccc(Cl)c(-c2nc3ccccc3o2)c1`?
Pf apPOL inh: inactive; mHTT CaM bind: inactive

How did COc1cc(/C=C2\SC(=O)N(c3ccc(Cl)cc3)C2=O)ccc1O do in these assays?
Pf apPOL inh: inactive; mHTT CaM bind: inactive

Results for O=C1Nc2ccc(Br)cc2/C1=C/c1ccc(Cl)cc1 ?
Pf apPOL inh: inactive; mHTT CaM bind: inactive

What do the screens show for `COc1ccc(OC)c2sc(N(CCN(C)C)C(=O)c3cccc(SC)c3)nc12`?
Pf apPOL inh: inactive; mHTT CaM bind: inactive

What do the screens show for `Clc1ccc2c(c1)C1CC(c3cccnc3)=NN1C1(CCCCC1)O2` (stereo unspecified)?
Pf apPOL inh: inactive; mHTT CaM bind: 51.0

How did CC(NC(=O)CC1Sc2ncccc2N(C)C1=O)c1ccccc1 (stereo unspecified) do in these assays?
Pf apPOL inh: inactive; mHTT CaM bind: inactive

Results for CC1=Nc2ccccc2C1=Cc1c(O)n(-c2cccc(Br)c2)c(=O)[nH]c1=O ?
Pf apPOL inh: inactive; mHTT CaM bind: 96

How did O=C(Nc1cccc(F)c1)N1CCc2c(nc3cc(-c4ccccc4Cl)[nH]n3c2=O)C1 do in these assays?
Pf apPOL inh: inactive; mHTT CaM bind: 72.7

How did CCC(=O)NCc1nc2c(n1C)CN(S(=O)(=O)c1cc(Cl)ccc1OC)CC2 do in these assays?
Pf apPOL inh: inactive; mHTT CaM bind: inactive

How did O=C(CC1NCCNC1=O)Nc1ccccc1C(F)(F)F (stereo unspecified) do in these assays?
Pf apPOL inh: inactive; mHTT CaM bind: inactive

How did O=C(Nc1nccs1)C1CCN(C(=O)c2nc3ccccc3s2)CC1 do in these assays?
Pf apPOL inh: inactive; mHTT CaM bind: inactive

Results for COCCN1CCn2c1nc(C)c(C)c2=O ?
Pf apPOL inh: inactive; mHTT CaM bind: inactive

How did Cn1nc(-c2nnc(-c3ccccc3F)o2)c2c1CCN(C(=O)c1cccc(F)c1)C2 do in these assays?
Pf apPOL inh: inactive; mHTT CaM bind: inactive

What do the screens show for `O=C(Nc1ccc(Cl)c(Cl)c1)N1CCCN(Cc2ccccc2)C1`?
Pf apPOL inh: inactive; mHTT CaM bind: 95

Results for Cn1nc(C(=O)NCc2ccccc2)c2c1CCN(C(=O)c1ccco1)C2 ?
Pf apPOL inh: inactive; mHTT CaM bind: inactive

Results for Cc1ccc(C)c(NC(=O)N2CCC3(CC2)Nc2cc(F)ccc2-n2cccc23)c1 ?
Pf apPOL inh: inactive; mHTT CaM bind: inactive

Results for Cc1ccnc(Nc2nc(CC(=O)N3CCN(S(C)(=O)=O)CC3)cs2)c1 ?
Pf apPOL inh: inactive; mHTT CaM bind: inactive

How did CCc1ccc(C(=O)Nc2cnc(N3CCOCC3)nc2)cc1 do in these assays?
Pf apPOL inh: inactive; mHTT CaM bind: inactive

What do the screens show for `Cc1cc(N2CCN(C)CC2)nc2ccc(NC(=O)c3cc(-c4ccco4)nc4ccccc34)cc12`?
Pf apPOL inh: inactive; mHTT CaM bind: 57

Results for O=C1OC(Nc2ccccc2Br)c2ccccc21 (stereo unspecified) ?
Pf apPOL inh: inactive; mHTT CaM bind: inactive

Results for O=C(Nc1ccc(F)cc1)c1cnc(-c2ccccc2)nc1-c1ccncc1 ?
Pf apPOL inh: inactive; mHTT CaM bind: inactive

Results for O=C1CSC(c2cn(-c3ccccc3)nc2-c2cccs2)N1Cc1ccccc1 (stereo unspecified) ?
Pf apPOL inh: inactive; mHTT CaM bind: inactive

Results for Cc1ccc(CC(=O)N2CCc3c(c(C(=O)NCc4ccc(F)cc4)nn3C)C2)cc1 ?
Pf apPOL inh: inactive; mHTT CaM bind: 69

How did O=S(=O)(NCc1ccc2c(c1)OCO2)c1ccc2[nH]c3c(c2c1)CCCCC3 do in these assays?
Pf apPOL inh: inactive; mHTT CaM bind: 96

Results for O=C(CSc1cccc2cccnc12)N1CCCCC1 ?
Pf apPOL inh: inactive; mHTT CaM bind: 88.0

How did CC(=O)N1CCN(CC(=O)N2N=C(c3ccccc3)CC2c2ccc(C)cc2)CC1 (stereo unspecified) do in these assays?
Pf apPOL inh: inactive; mHTT CaM bind: 64

What do the screens show for `O=C1C(c2ccccn2)=C(O)c2ccccc21`?
Pf apPOL inh: inactive; mHTT CaM bind: inactive

How did O=C1OC(c2ccc(Br)o2)=N/C1=C/c1ccc(Cl)cc1Cl do in these assays?
Pf apPOL inh: inactive; mHTT CaM bind: inactive
